# Screening data deposited in PubChem BioAssay by The Scripps Research Institute Molecular Screening Center.
# A selection: hits, their analogues and other compounds. The true share with any hit is near 2.4%.
# M1 PAM: potentiates human M1 receptor response to acetylcholine; P11229; actives 0.088% (n = 360,000); activation, % at 3 µM; CHO-K1 hM1, Fluo-8 calcium fluorescence, ACh EC20; 0% = ACh EC20, 100% = maximal ACh; AID 588819; in the data active = activation above about 19%, passing the limit was not always enough
# Target sequence (P11229 whole entry, looked up): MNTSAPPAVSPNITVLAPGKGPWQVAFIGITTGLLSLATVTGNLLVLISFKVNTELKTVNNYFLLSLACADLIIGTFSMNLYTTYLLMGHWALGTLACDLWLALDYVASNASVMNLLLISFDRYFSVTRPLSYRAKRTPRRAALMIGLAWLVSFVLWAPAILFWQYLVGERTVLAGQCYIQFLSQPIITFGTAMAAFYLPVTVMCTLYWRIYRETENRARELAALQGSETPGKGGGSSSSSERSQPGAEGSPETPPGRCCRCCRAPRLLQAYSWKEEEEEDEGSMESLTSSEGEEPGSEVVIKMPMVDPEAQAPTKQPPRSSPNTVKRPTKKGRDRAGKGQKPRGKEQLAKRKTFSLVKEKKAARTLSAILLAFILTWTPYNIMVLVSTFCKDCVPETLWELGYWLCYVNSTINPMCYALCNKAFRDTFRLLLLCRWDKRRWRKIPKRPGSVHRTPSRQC
# CHO-K1 Ca antag: counter-screen for M1 antagonists: effect in parental CHO-K1 cells | ATP-induced calcium, Fluo-8 fluorescence | inhibition, % at 3 µM | actives 0.6% (n = 360,000);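 active = inhibition above a per-plate cutoff, the plate's mean sample inhibition plus 3 SD, cut at about 24% in these data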;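 also: 0% = DMSO plus EC80 ATP and 100% = DMSO alone without ATP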
# M1 PAM parental: counter-screen for M1 PAMs: effect in parental CHO-K1 cells; actives 0.02% (n = 360,000); ATP EC20, Fluo-8 calcium fluorescence; 0% at ATP EC20, 100% at ATP max; activation, % at 3 µM;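 active = activation above the run cutoff, the mean activation of all test compounds plus 3 SD, cut at about 40% in these data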;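 also: peak over basal fluorescence ratio in a 140 s read after ATP addition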
# M1 antag: antagonists of human M1 muscarinic receptor. P11229. CHO-K1 hM1, Fluo-8 calcium fluorescence, ACh EC80 antagonist. inhibition, % at 3 µM. actives 1.3% (n = 360,000);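 active = percent inhibition above its own plate's cutoff, namely the mean of that plate's compound wells plus 3 SD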;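 also: peak over basal fluorescence ratio during 140 s after agonist addition; 0% = ACh EC80 plus DMSO and 100% = DMSO alone without agonist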
# CHRM1 agonist: agonists of human M1 muscarinic receptor; actives 0.33% (n = 360,000); P11229; CHO-K1 hM1, Fluo-8 calcium fluorescence, agonist mode; 0% DMSO, 100% acetylcholine EC100; activation, % at 3 µM;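 active = activation above the run's mean compound activation plus 3 SD, cut at about 16% in these data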;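 also: peak over basal fluorescence ratio within a 140 s kinetic read after compound addition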
# M1 ag parental: nonselective activator or artifact in parental CHO-K1 cells; Fluo-8 calcium fluorescence; scaled to maximal ATP response, vehicle zero; activation, % at 3 µM; actives 0.48% (n = 360,000); AID 602248; in the data active = activation above about 15%;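 also: untransfected CHO-K1 host cells lacking M1 receptor as counterscreen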
# * = called active by the depositor; ! = not active in a repeat.
SMILES,M1 PAM,CHO-K1 Ca antag,M1 PAM parental,M1 antag,CHRM1 agonist,M1 ag parental
COCCNC(=O)c1ccc(N2CC3CC(C2)c2cccc(=O)n2C3)c(NC(=O)c2ccc(Br)o2)c1 (stereo not drawn),16.4,-8.7,16.6,-14.7,1.2,0.9
Cc1n[nH]c(C)c1CCN(C)Cc1cn(C)nc1-c1ccccc1F,6.1,-11.3,-7.3,-8.1,-7.4,-0.3
CCN(CC(=O)Nc1ccc2c(c1)OCCO2)C(=O)/C=C/c1ccc([N+](=O)[O-])cc1,10.3,-17.5,13.3,-9.7,6.3,1.2
CC(C)(C)C(=O)NC(=S)NNC(=O)c1ccc(-c2ccccc2)cc1,-23.9,95.1*,-25.9,102.9*,115.1*,107.0*
CCOC(=O)C1CCN(S(=O)(=O)c2cn(C)c(=O)n(C)c2=O)CC1,-22.1,-8.0,20.8,32.1*,-10.1,1.0
CCCNC(=O)c1ccccc1C(=O)NCCC,-3.0,-9.4,17.7,-8.1,-1.5,0.6
Cc1nc2ccc(S(=O)(=O)Nc3cccc(-c4nc5cccnc5s4)c3C)cc2s1,-19.1,3.1,0.4,39.2*,1.7,10.4
CN(C(=O)COC(=O)CSc1cc(Cl)ccc1Cl)c1c(N)n(Cc2ccccc2)c(=O)[nH]c1=O,3.1,9.3,-11.9,-12.1,-2.6,5.0
Nc1c(-c2ccccc2)n[nH]c1-c1ccccc1,-37.2,-8.6,4.5,103.8*,-14.3,1.8
C=CCOc1ccc(C2/C(=C(/O)c3ccc(OC)cc3)C(=O)C(=O)N2CCN2CCNCC2)cc1 (stereo not drawn),-1.3,8.1,2.6,5.7,3.5,9.3
Cc1cc(C)n2nc(S(=O)(=O)N(C)Cc3ccccc3)nc2n1,9.9,-0.1,5.1,-10.4,-6.3,0.2
CCOC(=O)c1cc(CC)sc1NC(=O)c1cc(OC)c(OC)c(OC)c1,-10.4,31.9*,-9.6,25.9,-1.4,0.0
O=S(=O)(c1cccc2cnccc12)N1CCCNCC1,-4.9,1.4,-6.3,-8.8,-5.7,-0.3
CC(C)=CCn1c2ccc(NC(=O)NCc3ccc(F)cc3)cc2c(=O)n1C,-0.2,-3.5,-5.1,-8.9,-4.0,0.6
CC(C)(C)[C@]1(O)CCN2C[C@H]3c4ccccc4CCc4cccc(c43)[C@@H]2C1,4.3,-17.5,40.7*,-32.2,0.9,2.2
CC(NC(=O)COC(=O)c1c[nH]c2ccccc12)c1ccccc1 (stereo not drawn),8.7,-1.5,-17.5,-16.8,6.3,2.1
CC(CN1CCC(n2nccc2NC(=O)CCCc2ccccc2)CC1)c1ccccc1 (stereo not drawn),-1.4,-7.7,3.8,0.2,-3.5,2.6
CN(C)S(=O)(=O)c1cccc(NC(=O)c2ccc(COc3ccccc3)cc2)c1,-24.2,29.7*,-11.2,38.6*,-2.6,18.4*
CCOc1ccc(NC(=S)NC(=O)c2cnn(CC)c2)c([N+](=O)[O-])c1,5.1,-4.9,10.0,-1.9,-3.3,1.6
COc1ccccc1N=C1NC(=O)/C(=C/c2ccc(N(C)C)cc2)S1,-1.7,28.9*,-0.5,9.9,22.2*,32.3*
CC(=O)c1ccc(S(=O)(=O)Nc2ccc(C(=O)NCC(c3cccs3)N3CCOCC3)cc2)cc1 (stereo not drawn),4.2,-11.7,15.2,-14.3,-2.3,0.8
CCC(C)[C@@H](NC(=O)OC(C)(C)C)c1nnc(S(=O)(=O)Cc2cccc(C)c2)o1 (stereo partly drawn),6.6,26.5*,-10.2,3.6,-3.7,0.1
CC(C)C[C@H](NC(=O)/C=C/[C@H]1O[C@@H](n2ccc(=O)[nH]c2=O)[C@H](O)[C@@H]1O)C(=O)O,7.2,15.7,-11.2,-14.1,16.7*,0.0
COc1cc(C(=O)NC(=S)NNC(=O)c2ccc3c(c2)OCO3)cc(OC)c1OC,-1.8,8.8,8.1,-4.3,16.9*,9.1
COc1ccc(CC(=O)NC(=S)Nc2ccc(S(N)(=O)=O)cc2)cc1,-0.6,-4.2,6.6,0.3,29.8*,14.5
SMILES,M1 PAM,CHO-K1 Ca antag,M1 PAM parental,M1 antag,CHRM1 agonist,M1 ag parental
CCCCCCC#Cc1cncc(C(=O)NNC(=O)Nc2cc(Cl)cc(Cl)c2)c1,4.3,-1.7,-10.8,-5.2,-3.3,-0.2
CC(=O)c1ccc2c(c1)N(CCCN(C)C)c1ccccc1S2,-25.5,2.6,1.5,95.4*,-6.7,0.6
Cc1nc2ccccc2nc1OCC(=O)Nc1cc(C(F)(F)F)ccc1N1CCOCC1,-8.6,12.1,-0.6,-13.4,-2.4,1.7
O=C(O)c1ccccc1-c1c2cc(I)c(=O)c(I)c-2oc2c(I)c(O)c(I)cc12,-25.7,70.5*,-9.3,78.0*!,278.8*,189.6*
OCCN(Cc1ccccn1)Cc1ccccn1,-31.5,-11.6,18.2,71.7*,-12.2,1.5
CC1(c2ccc(OC(F)F)cc2)NC(=O)N(CC(=O)Nc2cccc(F)c2)C1=O (stereo not drawn),-1.2,44.3*,-21.7,40.4*,44.5*,32.3*
CCc1n[nH]c(=S)n1/N=C/c1cccc2ccccc12,3.8,-4.2,5.1,-6.8,-6.4,18.2*
CCc1ccc(NS(=O)(=O)c2c(C)noc2C)cc1,-22.2,7.0,-10.7,39.9*,-5.3,0.1
CN1CCN(S(=O)(=O)c2ccc(NC(=O)c3cccc(S(=O)(=O)N4CCCC4)c3)cc2)CC1,-22.6,2.1,-6.1,97.9*,-5.2,0.1
CCN1CCc2c(sc(NC(=O)Nc3ccc(Cl)c(Cl)c3)c2C(N)=O)C1,-19.4,59.2*,-9.7,63.3*,113.5*,94.7*
CCc1ccc(/C=N/NC(=O)c2nnn(-c3nonc3N)c2CN2CCOCC2)cc1,1.7,-7.1,-2.5,-4.0,-2.1,0.7
CC(C)(CNC(=O)Cc1ccc(NS(=O)(=O)c2cccc(C(F)(F)F)c2)cc1)N1CCOCC1,-12.6,9.5,-11.1,33.7*,-5.8,0.1
O=C(COC(=O)c1cc(Cl)cc(Cl)c1)NCCN1C(=O)CSC1=O,-4.1,25.8*,-14.5,3.0,-6.6,-0.4
C/C(=N/NC(=O)c1ccc(C)s1)c1cccc(NC(=O)c2ccoc2C)c1,-0.9,6.1,-15.6,-4.0,-3.4,0.0
CN1CCCC(OC(=O)c2ccccc2F)C1 (stereo not drawn),-14.3,-5.2,0.1,26.5,-10.0,0.8
CCN(CC(=O)Nc1ccc2c(c1)OCCO2)C(=O)/C=C/c1ccc(OC)cc1OC,2.7,3.9,-7.9,2.4,-4.1,1.6
CN(CCO)CC(O)CN(c1ccccc1)c1ccccc1 (stereo not drawn),-4.3,-11.4,10.4,7.1,-4.2,4.9
Cc1c(O)ccc2c(-c3ccccc3)cc(=O)oc12,-11.2,17.1,10.2,7.6,1.1,9.5
CCNC(=O)c1ccc(C23CC4CC(CC(C4)C2)C3)o1,7.5,-1.7,9.2,-10.0,-3.4,15.4*
CCC1(c2ccc(F)cc2)NC(=O)N(CC(=O)Nc2ccccc2C)C1=O (stereo not drawn),-2.8,-12.3,26.0,11.1,12.2,16.2*
